In the library only some 3.8% were active in any assay of this set; here they are far more common.
ELG1 repair inh – ELG1-dependent DNA repair inhibition. HEK293T ELG1-luciferase reporter, luminescence, 16 h; DNA damage induced by 5-fluorouridine. Potency, µM (series often up to 46.1 µM), without a hit: at the top dose activity change, negative = inhibition, usual class: inhibitors. 330,000 compounds, 2.3% hits; note: % is set by controls: 0 for no effect and ±100 for the full control effect; nearly all actives have a fitted effect of over 55% in size
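Reporter activity after DNA damage by 5-fluorouridine is monitored. Compound-treated cells incubate 16 hr at 37 °C, then ONE-Glo is added for 30 min before luminescence reading.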
IDH1 R132H inh – human IDH1 R132H inhibition | O75874 | IDH1-R132H enzyme, NADPH consumption, diaphorase/resazurin fluorescence | Potency, µM (doses to about 76.6 µM), without a hit: top-dose activity change, negative = inhibition, usual class: inhibitors | 390,000 compounds, 0.093% hits | AID 602179; note: % is set by controls: 0 for no effect and ±100 for the full control effect; nearly all actives have a fitted effect of over 65% in size
Target sequence (O75874 whole entry R132H, stated change not applied): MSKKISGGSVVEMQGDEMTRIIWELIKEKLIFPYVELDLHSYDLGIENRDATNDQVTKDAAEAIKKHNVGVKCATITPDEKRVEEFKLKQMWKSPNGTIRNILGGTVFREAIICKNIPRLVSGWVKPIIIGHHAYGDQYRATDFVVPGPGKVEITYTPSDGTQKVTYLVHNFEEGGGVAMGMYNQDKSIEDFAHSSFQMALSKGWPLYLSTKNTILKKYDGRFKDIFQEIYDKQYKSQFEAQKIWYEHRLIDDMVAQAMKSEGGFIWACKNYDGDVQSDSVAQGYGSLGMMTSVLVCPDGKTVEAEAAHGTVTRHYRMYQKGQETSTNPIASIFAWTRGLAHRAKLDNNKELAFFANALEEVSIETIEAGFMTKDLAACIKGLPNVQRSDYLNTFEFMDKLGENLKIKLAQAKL
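IDH1-R132H (0.5 ug/mL dispensed) in pH 7.5 Tris buffer was preincubated 30 min with compound, then given a substrate mix of 0.016 mM NADPH and 2 mM alpha-KG for 80 min at room temperature; remaining NADPH was read by diaphorase/resazurin fluorescence.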
Nrf2 ARE act – activators of Nrf2 (ARE) signaling; AREc32 ARE-luciferase reporter (MCF7-derived line), luminescence, 24 h; AID 624171; 410,000 compounds, 0.31% hits; Potency, µM (titrated, usually from 46.1 µM), for the others: at the top dose activation, actives largely listed as activators; note: % of control where 0% means no effect; nearly all actives have a fitted effect of over 65% in size
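AREc32_Fluc, 1000 cells/well, OPTI-MEM + 5% FBS, o/n 37 deg C 5% CO2; 23 nL cpd by pin tool, 24 hr; Steady-Glo 30 min RT, luminescence.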
Nrf2 block – inhibitors of Nrf2 signaling | Potency, µM (titrated, usually from 46 µM), without a hit: at the highest dose activity change, negative = inhibition, usual class: inhibitors | A549 ARE-Fluc reporter, luciferase luminescence, 18-24 h | 360,000 compounds, 2.1% hits; note: % is set by controls: 0 for no effect and ±100 for the full control effect; nearly all actives have a fitted effect of over 60% in size
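Quantitative HTS in A549 cells stably bearing an antioxidant response element-firefly luciferase construct. Inhibition of Nrf2-driven transcription was scored by luminescence after 18-24 h of compound exposure at 37 °C.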
A549 tox – A549 cytotoxicity, counter-screen for Nrf2 inhibitors | AID 504648 | Potency, µM (series often up to 46 µM), inactives show at the top dose activity change, negative = cytotoxicity, usual class: inhibitors | 390,000 compounds, 0.16% hits | A549 ARE-Fluc cells, CellTiter-Fluor viability, 18-24 h; note: % is set by controls: 0 for no effect and ±100 for the full control effect
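A549 ARE_Fluc cells in 5% FBS OPTI-MEM were exposed to compounds in concentration-response for 18-24 h at 37 deg C. Viability was read by CellTiter-Fluor fluorescence (Ex 405/Em 525) after 30 min, before the luciferase read.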
* = called active by the depositor; u = inconclusive; x = no result shown. Calls come from the whole dose curve; as a rule, active = well fitted curve in the direction sought with a large enough effect; inconclusive = small, poorly fitted or top-dose-only effect, or another doubt; inactive = no such curve, though single readings can be large; an effect the other way counts as inactive or inconclusive. Potency is the fitted concentration of half-maximal effect.

SMILES	ELG1 repair inh	IDH1 R132H inh	Nrf2 ARE act	Nrf2 block	A549 tox
OCc1ccc2c(c1)c(-c1ccc3c(c1)OCCO3)c(-c1ccccc1)n2-c1ccccc1	16µM*	-7%	0%	-16%	-1%
N#CC1(C#N)C(C(N)=O)C1c1ccccc1 (stereo not drawn)	1%	2%	0%	-7%	-2%
Cc1n[nH]c(=O)c2c(NC(=O)CSc3nncs3)oc(C)c12	10%	-1%	0%	0%	-2%
C[C@@H]1CN([C@H](C)CO)C(=O)c2cccc(NC(=O)Nc3ccc(F)cc3)c2O[C@H]1CN(C)C(=O)Nc1ccc(C(F)(F)F)cc1	6.5µM*	-4%	-2%	u	u
Cc1cc(C(=O)Nc2nnc(C(F)(F)F)s2)cs1	u	46%	8.9µM*	5%	-6%
COC(=O)Cn1c(CN2CCN(c3ccc(F)cc3)CC2)nc2c1c(=O)n(C)c(=O)n2C	u	14%	-1%	18µM*	-5%
COc1ccc(-c2sc(N)nc2-c2ccccc2)cc1	x	x	x	5%	4%
CCOC(=O)C1=C(c2ccccc2)NC(SCC(=O)Nc2cccc(C)c2)=C(C#N)C1c1ccco1 (stereo not drawn)	u	1%	1%	u	13µM*
COc1ccc(N2Cc3ccc(OC)c(OC)c3C2=O)cc1	u	3%	0%	u	3%
Cc1nc(S(=O)(=O)N2CCN(c3cccc(Cl)c3)CC2)cn1C	x	1%	1%	x	17%
COc1ccc(C2/C=C\CC(OCc3ccccc3)CC(=O)N2Cc2cccc(F)c2)cc1 (stereo not drawn)	21µM*	6%	4%	-27%	-4%
Cc1c(Cl)cccc1NC(=O)c1cnc2sc(N3CCOCC3)nn2c1=O	x	-5%	2%	-9%	4%
COc1cc(SC)ccc1C(=O)Nc1cccc(C)n1	u	7%	1%	u	4%
Cn1c(=O)oc2cc(S(=O)(=O)N3CCCC(C(=O)Nc4ccccn4)C3)ccc21 (stereo not drawn)	-8%	-10%	0%	-17%	6%
Cc1ccc(CCC(=O)Nc2ccccc2C(=O)O)o1	u	3%	0%	-12%	2%
CCOc1ccc(OCC)c(NC(=O)CN(c2ccc(C)cc2)S(=O)(=O)c2c(C)noc2C)c1	-20%	1%	-1%	-25%	-8%
CCOC(=O)c1ccc(NC(=O)CSc2ccc(-c3ccccn3)nn2)cc1	-1%	-5%	8%	21µM*	-16%
Nc1c(-c2ccccc2)cc[nH]c1=O	x	x	x	-4%	-1%
O=C(c1cc(C2CC2)on1)N1CCCC(N2CCN(c3ccc(F)cc3)CC2)C1 (stereo not drawn)	13%	5%	-1%	u	2%
CCCN(CC(=O)Nc1ccccc1OC)C(=O)c1cc(-c2ccccc2)nn1-c1ccccc1	21µM*	5%	4%	-26%	-7%
COc1ccc(NC(=O)/C=C/c2cc(Br)ccc2OC)cc1	u	3%	21%	9%	3%
O=c1c2[nH]c3ccccc3c2ncn1C1CCCCC1	u	4%	2%	2%	7%
COCC1CCN(Cc2c(C(=O)N3CCOCC3)nc3c(C)cccn23)C1 (stereo not drawn)	x	4%	-2%	x	x
CC(Cc1ccccc1)=NNc1ccc([N+](=O)[O-])cc1[N+](=O)[O-]	x	0%	3%	23µM*	u
C=CC[C@@H](CC(=O)N[C@H](CO)Cc1ccccc1)C(=O)N[C@H](COC(=O)[C@@H](CC=C)CC(=O)OC(C)(C)C)Cc1c[nH]c2ccccc12	u	1%	-4%	21µM*	12µM*
SMILES	ELG1 repair inh	IDH1 R132H inh	Nrf2 ARE act	Nrf2 block	A549 tox
CCn1cc(S(=O)(=O)c2ccc(C)cc2)c(=O)c2cc(F)c(N3CCCCCC3)cc21	x	0%	0%	28%	u
COc1cc2c(cc1OC)C(C)N(C(=O)c1cc3c(C)cc(C)cc3[nH]1)CC2 (stereo not drawn)	16µM*	-5%	0%	15µM*	-7%
COCC1CCCN(C(=O)c2cc(COc3ccc4ncccc4c3)on2)C1 (stereo not drawn)	1%	6%	0%	8.2µM*	-18%
Fc1ccc(-n2cc(-c3ccccc3)[n+]3c2SCC3)cc1	-23%	0%	-1%	u	-9%
COc1ccc(-c2[nH]c(-c3ccc(OC)c(OC)c3)nc2SCC(=O)Nc2ccccc2)cc1	x	-22%	4%	23µM*	u
CCOC(=O)c1c(Nc2ccccc2OCCOC)n[nH]c1C	21µM*	0%	4%	9%	-3%
CN(C(=O)C1CCC(=O)N(CCCN2CCCC2=O)C1)C(C1CC1)C1CC1 (stereo not drawn)	1%	-8%	0%	12%	-2%
O=S(=O)(NC1CCCC(NS(=O)(=O)c2c(F)cccc2F)C1)c1ccc2c(c1)OCCO2 (stereo not drawn)	x	x	x	5%	-5%
O=C(C1CCCN(S(=O)(=O)c2ccc(Br)s2)C1)N1CCN(c2ccccc2)CC1 (stereo not drawn)	15µM*	9%	0%	16µM*	-16%
COc1ccc2c(Sc3ccc(C)cc3)c(C(=O)NC(C)C)[nH]c2c1	x	-4%	0%	23µM*	-2%
O=C(Nc1ccc(N2CCN(C(=O)c3ccccc3)CC2)cc1)c1ccc2c(c1)OCCO2	15µM*	5%	0%	u	-16%
O=C(Cc1csc(N2CCOCC2)n1)N/N=C/c1ccc(O)c(O)c1O	13µM*	22%	0%	-16%	3%
O=C(Nc1nc2ccc(S(=O)(=O)N3CCCC3)cc2s1)c1ccccn1	21µM*	0%	0%	u	-4%
Cc1cc(N2CCCC2=O)cc(C)c1S(=O)(=O)NCCOc1ccc(C(C)(C)C)cc1	21µM*	5%	0%	u	-16%
O=C(CSc1nc2nn(-c3ccccc3)c(=O)c-2c2n1CCCCC2)Nc1ccc(F)c(F)c1	u	-1%	-1%	18µM*	u
Cc1ccc(C(C#N)c2ccc3c(C(F)(F)F)cc(C(F)(F)F)nc3n2)cc1 (stereo not drawn)	u	-1%	7%	u	u
CCc1cc2c(SCC(=O)NC3CCCC3)ncnc2s1	x	7%	0%	x	x
O=C(Nc1cc(F)ccc1F)C1CCCN(c2ncnc3c2nc2n3CCCCC2)C1 (stereo not drawn)	u	1%	0%	10%	1%
COC(=O)Cc1c(C)c2ccc3c(c2oc1=O)CN(Cc1ccc(Cl)cc1)CO3	x	1%	3%	4%	10%
CCCCc1cc(=O)oc2cc(OCC(=O)Nc3ccccn3)ccc12	u	0%	13µM*	-9%	-6%
Cc1ccc(S(=O)(=O)N2CCN(c3nc(-c4cccs4)nc4cccnc34)CC2)cc1	x	x	x	6%	-1%
CC(C)N(C(=O)[C@H]1C[C@H](CC(=O)NCCC2=CCCCC2)C(=O)N2CCc3c([nH]c4ccc(Cl)cc34)[C@]12C)C(C)C	u	4%	0%	21µM*	u
COc1ccc2cc3c(N)nn(C(=O)c4cccc(F)c4)c3nc2c1	0%	-10%	1%	u	4%

Screening data (PubChem BioAssay)
